Assay outcomes (PubChem)
aSyn 5UTR inh: MLPCN primary screen, SNCA 5' untranslated region; alpha-synuclein 5'UTR reporter, inhibitor activity; hit rate 0.82% among 300,000; inhibition, % (tested at 7.5 µM); in the data active = inhibition above about 60%;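 also: H4 neuroglioblastoma cells stably carrying SNCA 5'UTR luciferase fusion; 0% = DMSO wells and 100% = positive control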
697 NFkB inh: lowers PMA/ionomycin-induced NF-kB signal in 697 B cells. hit rate 0.33% among 330,000. 697 B-cell NF-kB luciferase reporter, 16 h. inhibition, % at 4 µM; in the data active = inhibition above about 35%
TMEM16A act: activators or potentiators of mouse TMEM16A chloride channel. Q8BHY3. hit rate 0.3% among 340,000. B-score at 10 µM. HEK293 TMEM16A/YFP-H148Q/I152L, iodide quench fluorescence; hits give low values;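 active = fluorescence-ratio B-score plate-corrected deviation score at least 3 library SD below zero, with starting fluorescence score within 5 deviations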;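 also: channel opened by trigger with iodide after compound preincubation; score built on the fluorescence ratio of max minus min over baseline; more negative score means more quench and so TMEM16A activation or potentiation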
Target sequence (Q8BHY3 whole entry, looked up): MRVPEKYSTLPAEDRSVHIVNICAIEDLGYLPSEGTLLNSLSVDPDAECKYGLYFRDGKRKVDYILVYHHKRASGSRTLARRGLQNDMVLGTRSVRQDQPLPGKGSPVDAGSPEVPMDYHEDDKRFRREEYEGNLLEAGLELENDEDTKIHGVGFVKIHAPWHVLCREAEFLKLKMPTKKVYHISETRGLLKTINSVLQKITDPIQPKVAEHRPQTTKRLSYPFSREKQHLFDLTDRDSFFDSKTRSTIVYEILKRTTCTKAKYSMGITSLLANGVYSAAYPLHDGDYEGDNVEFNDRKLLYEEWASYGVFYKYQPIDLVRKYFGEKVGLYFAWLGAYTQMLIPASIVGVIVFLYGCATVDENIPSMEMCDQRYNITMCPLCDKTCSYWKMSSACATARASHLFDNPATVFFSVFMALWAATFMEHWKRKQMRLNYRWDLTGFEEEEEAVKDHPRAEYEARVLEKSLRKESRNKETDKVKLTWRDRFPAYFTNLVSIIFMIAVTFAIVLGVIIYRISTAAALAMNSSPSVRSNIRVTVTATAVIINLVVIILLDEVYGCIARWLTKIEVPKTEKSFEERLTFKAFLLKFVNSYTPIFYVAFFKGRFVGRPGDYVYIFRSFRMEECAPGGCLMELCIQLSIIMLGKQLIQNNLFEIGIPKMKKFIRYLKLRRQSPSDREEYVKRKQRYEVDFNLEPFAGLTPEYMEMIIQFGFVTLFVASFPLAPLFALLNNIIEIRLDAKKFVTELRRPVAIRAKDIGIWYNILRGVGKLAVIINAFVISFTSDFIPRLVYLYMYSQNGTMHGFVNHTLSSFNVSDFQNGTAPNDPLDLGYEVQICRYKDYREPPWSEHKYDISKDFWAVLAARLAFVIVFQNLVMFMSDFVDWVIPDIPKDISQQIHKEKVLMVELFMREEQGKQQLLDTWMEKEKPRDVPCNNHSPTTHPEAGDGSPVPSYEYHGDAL
Jurkat NFkB inh: inhibitors of the PMA/ionomycin-induced NF-kB reporter in Jurkat cells. hit rate 0.53% among 330,000. AID 435003. PMA/ionomycin-induced NF-kB luciferase reporter, luminescence. inhibition, % at 4 µM; in the data active = inhibition above about 50%
ANO1 block: blocks the mouse calcium-activated chloride channel TMEM16A | Q8BHY3 | HEK293 TMEM16A/YFP iodide influx fluorescence, ionomycin | normalized B-score (activity score, 25-100; higher = stronger inhibition) at 10 µM | hit rate 1.2% among 310,000;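 active = ratio plate-corrected score three or more library SD toward inhibition, starting fluorescence score within five deviations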;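 also: score derived from kinetic fluorescence span divided by baseline fluorescence per well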
KLF5 inhibitor: kruppel-like factor 5 inhibition | hit rate 0.23% among 290,000 | AID 1700 | DLD-1 KLF5 promoter-luciferase reporter, luminescence | inhibition, % at 5 µM;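 active = inhibition above a per-plate limit of that plate's mean compound inhibition plus 3 SD, cut at about 60% in these data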;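 also: 0% = DMSO wells and 100% = LY294002 at 200 µM; higher means less KLF5 promoter-driven luciferase light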
Active calls of the source: *; i = inactive; . = no result shown. Shown are actives, neighbours in structure and some others; about 2.5% of the full set was active somewhere.

SMILES	aSyn 5UTR inh	697 NFkB inh	TMEM16A act	Jurkat NFkB inh	ANO1 block	KLF5 inhibitor
CC(NCC(=O)Nc1cc(S(=O)(=O)N2CCCCCC2)ccc1Cl)c1ccccc1 (stereo unspecified)	-14	-9	i	-8	100*	-10
O=C(N/N=C\c1c(O)ccc2ccccc12)c1ccc(Cn2cccn2)o1	92*	9	i	40	i	15
CC(C)(C)NC(=O)c1nc2ccccc2s1	-22	7	i	-8	i	-23
COc1cc(C(=O)Nc2nc(-c3ccc(F)cc3)cs2)ccc1OCC(=O)N1CCOCC1	-24	5	i	2	25*	-16
O=C(NC(=S)NNC(=O)[C@H]1C[C@@H]1c1ccccc1)c1cccc(F)c1	67*	6	i	0	100*	-16
COc1cccc(CNC(=O)CSCc2cnn(-c3ccccc3)c2-n2cccc2)c1OC	1	-7	i	10	100*	-18
COc1ccc(N(C)S(=O)(=O)c2cccc(C(=O)NCC3CCCCC3)c2)cc1	23	.	-37*	.	.	-6
Cc1cccc2c1Sc1ccc(Cl)cc1CC2N1CCNCC1 (stereo unspecified)	104*	-28	i	15	i	.
O=C(/C=C/Nc1ccccc1Br)c1ccccn1	114*	-28	i	42	i	22
CC1(C)CC(=O)c2c(nc(SCC(=O)Nc3nsc(-c4ccccc4)n3)c(C#N)c2-c2ccccc2)C1	74*	-57	i	-31	i	-26
CC(=O)c1ccc(NC(=O)c2noc3c2CCC3)cc1	71*	-38	i	-3	i	56
CC(C)Nc1ccc(Nc2ccnc3cc4ccccc4cc23)cc1	99*	-30	i	-3	i	-16
O=C(Nc1ccc([N+](=O)[O-])cc1)Nc1ccc(N2CCOCC2)c2nonc12	16	10	i	-9	100*	-15
Cc1ccc(CNC(=O)c2cc3c(C)nc4ccccc4c3o2)cc1	-2	-13	i	9	i	-55
O=C1C(=O)c2c(ccc3ccccc23)-c2ccccc21	.	.	i	.	.	.
COc1ccc(CNc2cccnc2)c(OC)c1OC	.	.	i	.	.	.
CC1Cc2ccccc2N1C(=O)CSc1nn2c(=O)c(C(C)(C)C)nnc2s1 (stereo unspecified)	-6	-3	-37*	5	i	3
CC(Oc1ccccc1)C(=O)Nc1ccc(NC(=O)c2ccccc2)cc1 (stereo unspecified)	37	-8	i	6	i	-30
CC1Cc2ccccc2N1c1ncnc(N)c1[N+](=O)[O-] (stereo unspecified)	69*	12	i	35	i	30
O=C(O)COc1ccc(/C=C/C(=O)c2ccc(C3CCCCC3)cc2)cc1	-115	-6	i	9	i	-27
COc1ccc(C(=O)c2cnc3ccccc3c2-c2ccccc2)cc1	6	4	i	11	i	-8
COC(=O)c1ccccc1NC(=O)c1sc(Cl)nc1C	-35	-15	i	3	i	-41
COc1ccccc1-c1nnc(NC(=O)c2ccc(S(=O)(=O)N(C)C)cc2)o1	45	-13	i	-5	i	-36
O=C(Nc1ccc2c(c1)CCC2)c1ncoc1-c1ccccc1F	-35	15	i	-25	.	4
O=C(OCn1ncc(Br)c(Br)c1=O)c1ccccc1Cl	-40	-29	i	21	i	9
SMILES	aSyn 5UTR inh	697 NFkB inh	TMEM16A act	Jurkat NFkB inh	ANO1 block	KLF5 inhibitor
CN1CCN(CC(=O)Nc2nc(-c3ccccc3)cs2)CC1	-5	-23	i	-6	i	-4
[O-][n+]1c2c(c3c4non(O)c4ccc31)CCCC2	-28	6	i	-1	100*	-29
COc1ccc(-c2nnc(SCC(=O)N(Cc3ccccc3)C(C)(C)C)o2)cc1OC	26	-38	i	18	100*	4
O=C(Nc1ccccn1)c1onc2c1CCCC2	96*	-118	i	-51	i	-100
CCCCNC(=O)Oc1ccc(C(=O)N2c3ccccc3NC(=O)C2C)cc1 (stereo unspecified)	-2	12	i	2	i	3
CCC(C)(C)C1CCC2(CC1)NC(CO)(CO)CO2 (stereo unspecified)	9	30	-4.9*	10	i	-32
O=C(CS(=O)CC(=O)N(CC(=O)NC1CCCC1)c1ccccc1F)Nc1ccc(F)cc1 (stereo unspecified)	12	13	i	-12	i	4
O=C(Cc1c(F)cccc1Cl)NNC(=O)c1ccncc1	.	-6	i	-14	.	.
COc1ccc(S(=O)(=O)Cc2ccc(C(=O)N3CCN(c4cccc(C)c4C)CC3)o2)cc1	7	-25	i	48	i	-8
COc1ccc(-c2oc3ccc(N4CCOCC4)cc3c2C#CCO)cc1	-92	-57	i	13	i	.
COc1ccc(CNC(=O)C(c2ccco2)N(C(=O)CNS(=O)(=O)c2ccccc2)c2ccccc2C)cc1 (stereo unspecified)	23	3	i	-3	25*	-19
O=C1CCCC/C1=C/Nc1cccc(C(F)(F)F)c1	-32	2	i	-19	i	-6
CCC1(CC)Cc2ccccc2C(N)=C1C#N	-35	18	-53*	0	i	-46
COc1ccc(NC(=O)NS(=O)(=O)c2ccc(C)cc2)cn1	-8	.	-7.5*	.	i	2
CCOC(=O)c1c(C)nn(-c2ccc(NC(=O)/C=C/C(=O)O)cc2)c1C	92*	33	i	-3	i	48
Cc1nn(Cc2cccc(F)c2)c(C)c1NC(=O)c1ccc(COc2ccccc2Cl)cc1	69*	10	i	16	i	-32
CC(C)Cc1csc(NC(=O)c2ccccc2Cl)c1C(=O)O	1	13	i	-7	i	-6
C(=N\Nc1nc2ccccc2[nH]1)/c1cccc2cccnc12	73*	-88	i	-51	i	26
COc1ccc(-n2nc3c(N4CCC(C(=O)NCc5cccc(C)c5)CC4)nnc(C)c3c2C)cc1	70*	-38	i	19	i	17
Nc1nonc1-c1nc2ccccc2n1Cc1ccc(Cl)cc1	16	7	i	-1	i	-10
C#CCOCCOCCOCCNc1nc(N2CCN(C(=O)CCCCCCCCCCNC(=O)[C@H]([C@@H](C)CC)n3cc(CCCCCN)nn3)CC2)nc(N2CCN(C(=O)CCCCCCCCCCNC(=O)[C@H]([C@@H](C)CC)n3cc(CCCCN=C(N)N)nn3)CC2)n1	.	-33	-28*	17	i	.
COc1ccc(C(=O)CCC(=O)N2CCN(c3cc(C)ccc3C)CC2)cc1	-5	-24	-5.8*	12	i	-12
O=C(NC1CCCc2c1cnn2-c1cc(F)cc(F)c1)c1ccccn1 (stereo unspecified)	-5	-30	i	-4	i	-5
